# Sampled rows, rich in hits. Any-hit rate of the full collection: about 4%.
# TROY signal inh: inhibitors of TROY-driven NF-kB signaling, primary screen, Q293 LMP1-TROYcd cells, NF-kB luciferase, uHTS; Q293 LMP1-TROYcd NF-kB luciferase reporter, 4 h; inhibition, % at 10 µM; actives 0.98% (n = 360,000); AID 1347056, 2019;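 active = compounds whose plate-normalised and pattern-corrected inhibition of the luciferase reporter signal at the single screening dose is 50% or more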
# HIF-2a block: HIF-2a reporter inhibitors, primary screen, luminescence, 786-0 RCC cells | actives 0.72% (n = 360,000) | 786-0 RCC cells HIF-2a reporter, luciferase luminescence, overnight | AID 624352, 2012 | inhibition, % at 18.8 µM;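 active = inhibition of the luminescence signal of 40% or more relative to plate controls, in a single-dose primary screen at 18.75 µM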
# CF NFkB block: inhibitors of PAF-induced NF-kB signaling, primary screen, cell-based, GFP fluorescence, uHTS; KKLEB NF-kB-GFP reporter, GFP fluorescence overnight; inhibition, % at 5 µM; actives 0.86% (n = 360,000); AID 588850, 2011;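 active = at least 50% inhibition at 5 µM, scaled per plate between neutral and stimulator controls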;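 also: PAF is a Pseudomonas aeruginosa culture filtrate used as stimulus; plate controls were PAF-stimulated DMSO wells for no effect and unstimulated DMSO wells for full effect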
# Peg3 promoter: Peg3 promoter-driven luciferase inhibitors, primary screen, cell-based, HeLa, luciferase luminescence. inhibition, % at 20 µM. HeLa PEG-Prom luciferase reporter, overnight. AID 588405, 2011. actives 1.7% (n = 360,000);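 active = inhibition of at least 50% at 20 µM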
# KKLEB tox: cytotoxicity in KKLEB CF airway cells, primary screen, cytotoxicity control for CF NF-kB inhibitor project, cell-based, uHTS, fluorescence assay plates; KKLEB CF airway cells viability, ATPlite luminescence, overnight; hits give low values; cells stimulated with P. aeruginosa culture filtrate; activity change (cytotoxicity), % at 5 µM; actives 0.36% (n = 360,000); AID 602141, 2011;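 active = corrected activity change at or below -50% at 5 µM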
# TWEAK Fn14 block: inhibitors of TWEAK-Fn14 signaling, primary screen, luciferase reporter cells, uHTS. TWEAK-stimulated Fn14 reporter cells, luciferase luminescence, 8 h. actives 2% (n = 360,000). inhibition, % at 10 µM; in the data active = inhibition above about 50%
# CF NFkB inh conf: inhibitors of PAF-induced NF-kB signaling, retest, confirmation, cell-based, GFP fluorescence, single concentration. shares compounds with CF NFkB block. KKLEB CF airway cells, overnight. inhibition, % at 5 µM. actives 64% (n = 1,300). AID 602472, 2012; in the data active = inhibition above about 40%;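 also: stimulus PAF is a Pseudomonas aeruginosa filtrate and not platelet activating factor; plate controls were DMSO wells with stimulus for no effect and unstimulated DMSO wells for full effect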
# Mdm2 MdmX conf: retested Mdm2-MdmX interaction blockers, confirmation, cell-based, luminescence, single concentration, set 2. shares compounds with HIF-2a block. SaOS-2 split-luciferase Mdm2/MdmX complementation. inhibition, % at 8 µM. actives 99% (n = 740);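 active = mean inhibition of the luminescence signal across two replicates at or above 26 percent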
# Target sequence (O15151 whole entry, looked up): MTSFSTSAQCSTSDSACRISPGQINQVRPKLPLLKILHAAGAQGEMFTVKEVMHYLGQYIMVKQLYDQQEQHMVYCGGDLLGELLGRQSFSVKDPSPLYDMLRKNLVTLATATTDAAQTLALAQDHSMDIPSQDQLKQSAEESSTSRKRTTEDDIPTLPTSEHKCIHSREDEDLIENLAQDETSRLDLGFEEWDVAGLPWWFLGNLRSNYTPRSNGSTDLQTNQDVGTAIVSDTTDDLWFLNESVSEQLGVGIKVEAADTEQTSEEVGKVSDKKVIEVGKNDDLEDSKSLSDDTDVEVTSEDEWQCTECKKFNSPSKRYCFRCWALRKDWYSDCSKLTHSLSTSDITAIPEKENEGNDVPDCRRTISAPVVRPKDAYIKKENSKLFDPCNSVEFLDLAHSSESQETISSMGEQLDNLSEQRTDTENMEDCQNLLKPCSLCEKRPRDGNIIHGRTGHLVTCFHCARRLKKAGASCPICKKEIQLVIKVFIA
# Target sequence (Q00987 whole entry, looked up): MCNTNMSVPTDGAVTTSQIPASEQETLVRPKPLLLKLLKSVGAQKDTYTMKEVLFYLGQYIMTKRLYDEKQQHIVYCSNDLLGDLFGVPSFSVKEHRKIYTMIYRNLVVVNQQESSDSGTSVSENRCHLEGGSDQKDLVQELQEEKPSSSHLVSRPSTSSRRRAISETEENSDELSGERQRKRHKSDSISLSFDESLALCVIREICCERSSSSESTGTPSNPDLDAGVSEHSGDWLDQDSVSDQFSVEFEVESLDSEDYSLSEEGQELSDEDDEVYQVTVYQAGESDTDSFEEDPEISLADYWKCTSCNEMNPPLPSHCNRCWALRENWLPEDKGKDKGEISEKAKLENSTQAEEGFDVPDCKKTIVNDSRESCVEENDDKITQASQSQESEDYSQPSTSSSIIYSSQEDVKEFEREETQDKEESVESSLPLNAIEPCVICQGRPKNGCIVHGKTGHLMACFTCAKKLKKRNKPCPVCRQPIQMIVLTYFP
# HIF-2a conf: HIF-2a reporter inhibitor retest, confirmation, luminescence, 786-0 RCC cells | HIF-2a luciferase reporter luminescence, overnight | AID 651580, 2012 | actives 56% (n = 1,800) | inhibition, % at 18.8 µM | shares compounds with HIF-2a block;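 active = mean inhibition across four replicates of at least 40 percent at the single tested concentration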
# HIF-1a counter: HIF-1a luciferase reporter signal reduction – MiaPaCa-2 cells, single concentration, counter-screen for HIF-2a inhibitor project, confirmation. AID 651589, 2012. MiaPaCa-2 HIF-1a luciferase reporter, desferoxamine, overnight. actives 72% (n = 1,800). inhibition, % at 18.8 µM. shares compounds with HIF-2a block;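 active = mean inhibition of the reporter signal across four replicates at the single tested dose of 50% or more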
# An asterisk follows results filed as active; . = not tested or not shown.
SMILES,TROY signal inh,HIF-2a block,CF NFkB block,Peg3 promoter,KKLEB tox,TWEAK Fn14 block,CF NFkB inh conf,HIF-2a conf,HIF-1a counter,others
COc1ccccc1N(C)c1cc2c(c3c1ccn3C)C1CCC2O1 (configuration not stated),13,16,92*,33,-18,6,31,.,.,
O=C(/C=C/c1ccc(Br)cc1)c1ccc(NC2=NCCCS2)cc1,-14,67*,56*,108*,-11,59*,-13,-27,107*,
Cc1[nH]c2ccccc2c(=O)c1C(=O)/C=C/c1ccccc1,64*,90*,60*,105*,-28,88*,46*,85*,105*,Mdm2 MdmX conf=103*
S=C(Nc1cc(Cl)cc(Cl)c1)NC1CCN(Cc2ccccc2)CC1,35,42*,31,94*,-29,-10,.,12,107*,
Cc1cccc(N(Cc2cc(=O)[nH]c3ccccc23)C(=O)CCl)c1,24,65*,72*,95*,-26,86*,108*,90*,104*,Mdm2 MdmX conf=102*
COc1cccc(CNC(=O)Cc2ccc(OC)c(S(=O)(=O)N3CCOCC3)c2)c1,-18,1,-2,-1,3,0,.,.,.,
C=CC(=O)Nc1cccc(Oc2ncnc3[nH]cc(-c4cnc5ccccc5c4)c23)c1,53*,14,87*,42,-3,65*,79*,.,.,Mdm2 MdmX conf=100*
Cc1csc(CNc2ncnc3ccc(-c4ccoc4)cc23)c1,54*,-2,71*,-21,-20,90*,83*,.,.,Mdm2 MdmX conf=87*
C[C@@H]1[C@@H](Sc2ccccc2)CC(=O)O[C@@H]1c1ccc(-c2ccccc2)cc1,-27,98*,62*,97*,-48,36,-74,6,101*,Mdm2 MdmX conf=103*
Cc1ccc(NC(=O)CCN2CCCCC2)cc1,69*,61*,-6,34,-3,100*,.,55*,73*,
CC(=O)OCCCNc1cc(Sc2ccc(Cl)cc2)c2nonc2c1[N+](=O)[O-],51*,79*,70*,103*,-8,79*,53*,-9,97*,
Cn1cc(-c2coc3c(C(=O)Nc4ccccc4)cccc23)cn1,-86,-202,-9,-155,-3,0,.,.,.,
CCCN1CCC(=O)N([C@H](CSc2ccccc2)CC(C)C)CC1,13,-246,-6,-250,6,7,.,.,.,
O=C(CSc1nnc(NC(=O)c2ccccc2)s1)NCc1ccco1,-12,-52,-12,-71,7,21,.,.,.,
O=C(CP(=O)(c1ccccc1)c1ccccc1)Nc1nc2ccc(Cl)cc2s1,-2,40,-4,17,3,18,.,.,.,
O=C(NCCS(=O)(=O)NCCc1ccccc1)c1ccc2c(c1)OCO2,-35,-158,13,-255,13,-7,.,.,.,
CCOc1ccc(-n2c(C)c(C(C)=O)c3cc(OC(C)=O)ccc32)cc1,42,22,76*,26,2,79*,87*,.,.,Mdm2 MdmX conf=89*
O=C(Nc1nc(-c2ccc(-c3ccccc3)cc2)cs1)c1cc([N+](=O)[O-])ccc1N1CCOCC1,5,62*,-5,0,-6,17,.,-78,-7,
CS(=O)(=O)c1ncc(Cl)c(C(=O)Nc2ccc3ccccc3c2)n1,65*,95*,89*,106*,-100*,82*,.,97*,91*,
CC(C)N=C(NS(=O)(=O)c1ccccc1)C(Cl)(Cl)Cl,77*,84*,60*,38,-19,101*,45*,57*,35,
O=S(=O)(c1ccc(Br)cc1)c1cnc2ccccc2n1,28,27,57*,33,-20,55*,49*,.,.,
Cc1ccc(-n2nnnc2Sc2ccc(S(=O)(=O)NCCN(C)C)cc2[N+](=O)[O-])cc1,33,77*,91*,100*,-31,97*,51*,18,106*,
O=C(Nc1cccc(C(F)(F)F)c1)c1cccnn1,-6,-16,5,-19,-9,0,.,.,.,
COc1cccc(-c2nc(NCc3cccnc3)c3ccccc3n2)c1O,-49,-43,-26,-16,-8,-23,.,.,.,
CCc1ccc(C(=O)Cn2ncc(Cl)c(Cl)c2=O)cc1,11,96*,84*,31,-68*,79*,.,-19,104*,Mdm2 MdmX conf=103*
SMILES,TROY signal inh,HIF-2a block,CF NFkB block,Peg3 promoter,KKLEB tox,TWEAK Fn14 block,CF NFkB inh conf,HIF-2a conf,HIF-1a counter,others
COc1cc(OC)cc(-c2cn[nH]c2N)c1,1,13,-9,-10,-1,-9,.,.,.,
c1cncc(CNc2ncnc3ccc(-c4ccoc4)cc23)c1,47,11,80*,19,0,84*,88*,.,.,Mdm2 MdmX conf=87*
CC(C)(C)c1cc(NS(=O)(=O)c2cccs2)no1,9,18,2,3,12,13,.,.,.,
CC1(c2ccc(OC(F)F)cc2)NC(=O)N(CC(=O)N2c3ccccc3NC(=O)C2(C)C)C1=O (configuration not stated),-4,10,20,19,-3,12,.,.,.,
COc1cc2cc(CCOC(=O)c3ccc(C#N)cc3)oc(=O)c2cc1OC,8,6,-18,8,-9,-30,.,.,.,
CC(=O)c1cc(CN2CCN(CC=C(C)C)C(CCO)C2)cs1 (configuration not stated),3,7,0,14,3,-15,.,.,.,
Brc1ccc2ncnc(NCc3ccccc3)c2c1,54*,25,75*,13,-38,82*,81*,.,.,Mdm2 MdmX conf=90*
COc1ccc2cc3c(N)nn(C(=O)Cc4ccccc4OC)c3nc2c1,35,36*,54*,42,-10,52*,68*,13,89*,

# High-throughput results from PubChem.
